Targets with a hit are over-represented here; the source holds about 7,900 in all. About 0.6% of all pairs of compound and target were hits.
How the values were obtained:
Experiment in all cases: log2 fold change, soluble protein after heating vs DMSO (PISA); higher = thermal stabilisation; K562 cells, 10 uM, 30 min; active = over 0.2 and 3.5 SD of the protein, either way, in both replicates (recomputed)
[1] = compound: CC1=C(C=C(C=C1)NC(=O)C2=CC(=CC=C2)C(C)(C)C#N)NC3=CC4=C(C=C3)N=CN(C4=O)C
In short: (§1)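 Soluble protein was defined as the supernatant after 21,000xg for 90 min. It came from K562 cells at 2×10^6 cells/mL given 10 μM compound for 30 min, heated in aliquots for 3 min across 48°C-58°C, pooled, and extracted in PBS with 0.5% NP-40 at 4°C, and was quantified by TMTpro 16plex LC-MS/MS with equalised channel sums. Thermal stability against control samples, from duplicates, is reported as log2 fold change.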

[2] = compound: CC1=C(C=C(C=C1)NC(=O)C2=CC(=CC=C2)N(C)C)NC(=O)C3=CC=C(C=C3)O
In short: as §1

[3] = compound: CC1=CC=C(C=C1)SC2=C3C=C(SC3=CN=C2)C(=O)N
In short: as §1

[4] = compound: CC1=NC(=CC=C1)C2=C(N=C(N2)C(C)(C)C)C3=CC4=NC=CN=C4C=C3
In short: as §1

Nexturastat A = compound: CCCCN(Cc1ccc(C(=O)NO)cc1)C(=O)Nc1ccccc1 [Nexturastat A]
In short: as §1

vemurafenib = compound: CCCS(=O)(=O)Nc1ccc(F)c(C(=O)c2c[nH]c3ncc(-c4ccc(Cl)cc4)cc23)c1F [vemurafenib]
In short: as §1

[5] = compound: CCCS(=O)(=O)Nc1ccc(F)c(C(=O)c2c[nH]c3ncc(Cl)cc23)c1F
In short: as §1

[6] = compound: CCCc1cc(C)[nH]c(=O)c1CNC(=O)c1cc(-c2ccnc(N3CCN(C)CC3)c2)cc2c1cnn2C(C)C
In short: as §1

givinostat = compound: CCN(CC)Cc1ccc2cc(COC(=O)Nc3ccc(C(=O)NO)cc3)ccc2c1 [givinostat]
In short: as §1

barasertib = compound: CCN(CCCOc1ccc2c(Nc3cc(CC(=O)Nc4cccc(F)c4)[nH]n3)ncnc2c1)CCOP(=O)(O)O [barasertib]
In short: as §1

Measured: log2 fold change

PPOX (UniProt P50336)
Chain of UniProt P50336 (P50336 whole entry, looked up): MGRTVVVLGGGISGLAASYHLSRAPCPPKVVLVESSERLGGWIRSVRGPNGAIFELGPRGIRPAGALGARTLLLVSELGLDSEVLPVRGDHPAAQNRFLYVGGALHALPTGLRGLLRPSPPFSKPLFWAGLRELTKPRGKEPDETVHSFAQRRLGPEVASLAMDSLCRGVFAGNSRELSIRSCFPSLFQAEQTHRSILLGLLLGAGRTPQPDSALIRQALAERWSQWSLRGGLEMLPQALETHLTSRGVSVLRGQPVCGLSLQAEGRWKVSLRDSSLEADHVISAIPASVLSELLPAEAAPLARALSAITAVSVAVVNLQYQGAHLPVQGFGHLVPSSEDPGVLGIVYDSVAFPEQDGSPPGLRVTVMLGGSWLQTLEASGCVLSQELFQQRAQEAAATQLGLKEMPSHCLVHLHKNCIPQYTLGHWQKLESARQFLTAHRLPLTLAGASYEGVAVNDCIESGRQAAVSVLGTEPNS
inactive: [1] 0.402 | [2] -0.014 | [3] 0.043 | [4] 0.099 | Nexturastat A -0.232 | vemurafenib 0.065 | [5] 0.046 | [6] 0.184 | givinostat -0.063 | barasertib 0

PFDN1 (UniProt O60925)
Chain of UniProt O60925 (O60925 whole entry, looked up): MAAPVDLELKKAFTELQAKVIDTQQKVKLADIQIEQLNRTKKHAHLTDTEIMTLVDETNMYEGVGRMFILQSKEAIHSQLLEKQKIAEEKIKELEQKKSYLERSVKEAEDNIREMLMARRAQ
inactive: [1] 0.039 | [2] -0.131 | [3] 0.089 | [4] 0.041 | Nexturastat A -0.071 | vemurafenib 0.172 | [5] -0.019 | [6] -0.016 | givinostat 0.004 | barasertib 0.002

PIP4K2C (UniProt Q8TBX8)
inactive: [1] -0.003 | [2] -0.06 | [3] 0.073 | [4] 0.007 | Nexturastat A -0.046 | vemurafenib -0.035 | [5] 0 | [6] -0.029 | givinostat -0.047 | barasertib -0.016

PIK3R1 (UniProt P27986)
Chain of UniProt P27986 (P27986 whole entry, looked up): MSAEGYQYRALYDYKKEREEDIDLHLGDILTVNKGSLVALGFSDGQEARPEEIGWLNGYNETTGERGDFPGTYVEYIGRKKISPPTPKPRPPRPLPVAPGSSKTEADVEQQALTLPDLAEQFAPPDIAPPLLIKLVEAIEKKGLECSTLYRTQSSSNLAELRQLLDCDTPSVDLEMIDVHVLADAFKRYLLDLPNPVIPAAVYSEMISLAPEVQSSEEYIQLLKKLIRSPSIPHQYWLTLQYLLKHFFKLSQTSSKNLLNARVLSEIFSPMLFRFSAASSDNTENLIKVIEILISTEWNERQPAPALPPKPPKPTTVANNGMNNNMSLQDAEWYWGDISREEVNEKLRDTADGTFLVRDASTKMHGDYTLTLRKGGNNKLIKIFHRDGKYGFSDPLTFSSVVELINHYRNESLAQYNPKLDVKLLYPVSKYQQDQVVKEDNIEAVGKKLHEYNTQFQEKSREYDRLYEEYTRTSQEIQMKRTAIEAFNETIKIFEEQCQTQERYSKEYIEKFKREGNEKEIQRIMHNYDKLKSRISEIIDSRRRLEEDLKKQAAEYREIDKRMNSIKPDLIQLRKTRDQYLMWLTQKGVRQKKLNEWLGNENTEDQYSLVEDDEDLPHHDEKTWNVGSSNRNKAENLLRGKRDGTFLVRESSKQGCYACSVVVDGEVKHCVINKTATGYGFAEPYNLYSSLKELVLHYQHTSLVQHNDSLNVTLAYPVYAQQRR
inactive: [1] -0.08 | [2] 0.001 | [3] -0.019 | [4] -0.046 | Nexturastat A -0.018 | vemurafenib 0.047 | [5] 0.058 | [6] -0.054 | givinostat 0.028 | barasertib 0.038

PPM1G (UniProt O15355)
inactive: [1] 0.087 | [2] -0.04 | [3] -0.031 | [4] 0.048 | Nexturastat A -0.053 | vemurafenib 0.112 | [5] 0.13 | [6] 0.067 | givinostat 0.17 | barasertib 0.052

POTEI (UniProt P0CG38)
inactive: [1] 0.056 | [2] -0.035 | [3] -0.012 | [4] 0.052 | Nexturastat A -0.071 | vemurafenib 0.08 | [5] 0.014 | [6] -0.072 | givinostat -0.018 | barasertib 0

PPID (UniProt Q08752)
inactive: [1] 0.011 | [2] -0.047 | [3] 0.091 | [4] 0.005 | Nexturastat A 0.008 | vemurafenib 0.097 | [5] 0.105 | [6] 0.104 | givinostat 0.122 | barasertib 0.057

PCBP1 (UniProt Q15365)
inactive: [1] 0.034 | [2] -0.037 | [3] 0.112 | [4] 0.067 | Nexturastat A -0.038 | vemurafenib 0.022 | [5] 0.097 | [6] -0.011 | givinostat 0.013 | barasertib 0.021

PRIM2 (UniProt P49643)
inactive: [1] -0.028 | [2] -0.018 | [3] -0.019 | [4] 0.054 | Nexturastat A 0.017 | vemurafenib 0.054 | [5] 0.03 | [6] 0.023 | givinostat 0.085 | barasertib 0.08

PPP2R5A (UniProt Q15172)
Chain of UniProt Q15172 (Q15172 whole entry, looked up): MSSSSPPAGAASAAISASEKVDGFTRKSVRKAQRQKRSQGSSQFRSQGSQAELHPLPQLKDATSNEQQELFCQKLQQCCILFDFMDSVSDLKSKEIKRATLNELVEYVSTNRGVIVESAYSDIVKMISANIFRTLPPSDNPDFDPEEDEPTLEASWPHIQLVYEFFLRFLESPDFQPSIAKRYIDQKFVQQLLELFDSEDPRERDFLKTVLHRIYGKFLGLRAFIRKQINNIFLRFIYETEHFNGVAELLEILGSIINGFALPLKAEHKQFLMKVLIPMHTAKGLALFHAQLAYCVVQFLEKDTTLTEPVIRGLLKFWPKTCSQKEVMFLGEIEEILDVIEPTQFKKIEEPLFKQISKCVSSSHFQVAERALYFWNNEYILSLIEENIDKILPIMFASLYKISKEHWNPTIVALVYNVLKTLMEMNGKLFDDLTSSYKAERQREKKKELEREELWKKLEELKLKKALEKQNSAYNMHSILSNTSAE
inactive: [1] -0.014 | [2] -0.039 | [3] 0.032 | [4] 0.051 | Nexturastat A -0.017 | vemurafenib 0.061 | [5] 0.146 | [6] -0.003 | givinostat 0.026 | barasertib 0.002

PMPCA (UniProt Q10713)
inactive: [1] 0.046 | [2] -0.049 | [3] 0.014 | [4] 0.006 | Nexturastat A -0.102 | vemurafenib 0.025 | [5] 0.037 | [6] -0.006 | givinostat -0.019 | barasertib -0.027

PMM2 (UniProt O15305)
inactive: [1] -0.102 | [2] 0.021 | [3] -0.014 | [4] -0.009 | Nexturastat A -0.124 | vemurafenib -0.04 | [5] -0.009 | [6] -0.055 | givinostat 0.015 | barasertib 0.003

PTPN12 (UniProt Q05209)
Chain of UniProt Q05209 (Q05209 whole entry, looked up): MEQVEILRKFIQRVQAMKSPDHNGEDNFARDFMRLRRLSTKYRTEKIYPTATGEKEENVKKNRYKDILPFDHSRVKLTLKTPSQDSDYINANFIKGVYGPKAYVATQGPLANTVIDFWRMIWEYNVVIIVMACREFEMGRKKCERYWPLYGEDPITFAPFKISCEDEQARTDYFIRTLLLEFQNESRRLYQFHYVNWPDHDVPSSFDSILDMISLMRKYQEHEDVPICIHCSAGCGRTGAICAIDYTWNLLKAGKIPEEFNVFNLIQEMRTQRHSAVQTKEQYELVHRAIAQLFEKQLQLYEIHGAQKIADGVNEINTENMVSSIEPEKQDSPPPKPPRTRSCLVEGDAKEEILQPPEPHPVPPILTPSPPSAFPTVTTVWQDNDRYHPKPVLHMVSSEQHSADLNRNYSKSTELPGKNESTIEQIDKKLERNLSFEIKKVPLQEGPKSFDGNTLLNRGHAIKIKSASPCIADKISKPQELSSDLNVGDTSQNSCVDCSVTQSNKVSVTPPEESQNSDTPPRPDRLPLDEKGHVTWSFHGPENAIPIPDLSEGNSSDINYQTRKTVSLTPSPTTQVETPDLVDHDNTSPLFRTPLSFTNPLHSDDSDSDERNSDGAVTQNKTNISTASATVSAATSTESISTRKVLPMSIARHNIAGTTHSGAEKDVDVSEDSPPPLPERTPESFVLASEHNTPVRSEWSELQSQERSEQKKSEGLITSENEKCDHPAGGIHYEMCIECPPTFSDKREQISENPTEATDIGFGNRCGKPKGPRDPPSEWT
inactive: [1] -0.026 | [2] -0.071 | [3] -0.037 | [4] -0.034 | Nexturastat A 0.162 | vemurafenib -0.002 | [5] 0.04 | [6] 0.07 | givinostat 0.072 | barasertib 0.127

POLD1 (UniProt P28340)
inactive: [1] -0.083 | [2] -0.028 | [3] 0.018 | [4] 0.022 | Nexturastat A 0.02 | vemurafenib 0.033 | [5] 0.071 | [6] 0.006 | givinostat 0.021 | barasertib 0.005

PLIN2 (UniProt Q99541)
inactive: [1] 0.069 | [2] 0.018 | [3] 0.109 | [4] 0.022 | Nexturastat A 0.082 | vemurafenib 0.01 | [5] 0.042 | [6] -0.12 | givinostat -0.014 | barasertib 0.013

PSMD8 (UniProt P48556)
Chain of UniProt P48556 (P48556 whole entry, looked up): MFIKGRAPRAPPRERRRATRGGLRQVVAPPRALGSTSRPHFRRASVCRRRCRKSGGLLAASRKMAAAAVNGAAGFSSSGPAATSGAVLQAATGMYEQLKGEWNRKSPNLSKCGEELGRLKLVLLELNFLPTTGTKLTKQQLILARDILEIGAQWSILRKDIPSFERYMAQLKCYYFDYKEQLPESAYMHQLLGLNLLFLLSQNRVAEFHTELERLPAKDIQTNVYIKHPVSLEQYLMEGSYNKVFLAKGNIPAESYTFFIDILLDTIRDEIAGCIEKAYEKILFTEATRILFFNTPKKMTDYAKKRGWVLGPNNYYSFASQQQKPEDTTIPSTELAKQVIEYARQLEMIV
inactive: [1] 0.044 | [2] 0.047 | [3] -0.056 | [4] -0.045 | Nexturastat A 0.128 | vemurafenib -0.082 | [5] -0.073 | [6] 0.022 | givinostat -0.04 | barasertib -0.034

RAB11FIP1 (UniProt Q6WKZ4)
inactive: [1] -0.009 | [2] 0.001 | [3] 0.015 | [4] -0.018 | Nexturastat A 0.034 | vemurafenib 0.006 | [5] 0.063 | [6] 0.009 | givinostat 0.015 | barasertib 0.014

PSMD12 (UniProt O00232)
inactive: [1] 0.066 | [2] -0.004 | [3] -0.005 | [4] -0.011 | Nexturastat A 0.047 | vemurafenib -0.031 | [5] 0.009 | [6] 0.052 | givinostat -0.002 | barasertib -0.044

PEF1 (UniProt Q9UBV8)
inactive: [1] -0.011 | [2] -0.075 | [3] 0.027 | [4] 0.013 | Nexturastat A 0.032 | vemurafenib 0.008 | [5] 0.073 | [6] -0.045 | givinostat 0.022 | barasertib 0.122

PMPCB (UniProt O75439)
Chain of UniProt O75439 (O75439 whole entry, looked up): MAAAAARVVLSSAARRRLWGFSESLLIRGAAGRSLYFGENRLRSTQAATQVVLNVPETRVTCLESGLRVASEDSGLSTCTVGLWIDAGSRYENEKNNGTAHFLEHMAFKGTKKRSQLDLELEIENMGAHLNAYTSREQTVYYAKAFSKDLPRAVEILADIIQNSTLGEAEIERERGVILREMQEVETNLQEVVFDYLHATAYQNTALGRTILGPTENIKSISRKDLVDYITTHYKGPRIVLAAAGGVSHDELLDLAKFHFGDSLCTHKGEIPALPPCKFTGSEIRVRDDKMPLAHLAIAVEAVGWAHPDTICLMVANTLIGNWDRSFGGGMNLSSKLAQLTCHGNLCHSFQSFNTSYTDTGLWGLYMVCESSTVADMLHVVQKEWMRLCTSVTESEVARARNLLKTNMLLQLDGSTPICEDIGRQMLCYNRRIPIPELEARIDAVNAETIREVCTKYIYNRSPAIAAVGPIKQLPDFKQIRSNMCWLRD
inactive: [1] 0.012 | [2] -0.063 | [3] -0.009 | [4] 0.03 | Nexturastat A -0.07 | vemurafenib 0.06 | [5] -0.019 | [6] -0.015 | givinostat -0.042 | barasertib 0.01

PGGT1B (UniProt P53609)
Chain of UniProt P53609 (P53609 whole entry, looked up): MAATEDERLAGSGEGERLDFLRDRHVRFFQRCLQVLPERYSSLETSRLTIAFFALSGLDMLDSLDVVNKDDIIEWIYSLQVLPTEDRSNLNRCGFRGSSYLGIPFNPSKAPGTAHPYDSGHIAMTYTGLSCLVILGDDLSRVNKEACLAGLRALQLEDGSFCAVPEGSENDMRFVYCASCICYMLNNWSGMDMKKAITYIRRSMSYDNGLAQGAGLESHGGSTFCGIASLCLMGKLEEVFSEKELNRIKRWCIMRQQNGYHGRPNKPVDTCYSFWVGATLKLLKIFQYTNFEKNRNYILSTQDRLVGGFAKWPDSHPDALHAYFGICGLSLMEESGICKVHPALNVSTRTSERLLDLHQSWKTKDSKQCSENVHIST
inactive: [1] -0.062 | [2] 0.006 | [3] 0.002 | [4] 0.035 | Nexturastat A -0.073 | vemurafenib -0.022 | [5] -0.023 | [6] -0.025 | givinostat 0.009 | barasertib 0.035

PSPC1 (UniProt Q8WXF1)
Chain of UniProt Q8WXF1 (Q8WXF1 whole entry, looked up): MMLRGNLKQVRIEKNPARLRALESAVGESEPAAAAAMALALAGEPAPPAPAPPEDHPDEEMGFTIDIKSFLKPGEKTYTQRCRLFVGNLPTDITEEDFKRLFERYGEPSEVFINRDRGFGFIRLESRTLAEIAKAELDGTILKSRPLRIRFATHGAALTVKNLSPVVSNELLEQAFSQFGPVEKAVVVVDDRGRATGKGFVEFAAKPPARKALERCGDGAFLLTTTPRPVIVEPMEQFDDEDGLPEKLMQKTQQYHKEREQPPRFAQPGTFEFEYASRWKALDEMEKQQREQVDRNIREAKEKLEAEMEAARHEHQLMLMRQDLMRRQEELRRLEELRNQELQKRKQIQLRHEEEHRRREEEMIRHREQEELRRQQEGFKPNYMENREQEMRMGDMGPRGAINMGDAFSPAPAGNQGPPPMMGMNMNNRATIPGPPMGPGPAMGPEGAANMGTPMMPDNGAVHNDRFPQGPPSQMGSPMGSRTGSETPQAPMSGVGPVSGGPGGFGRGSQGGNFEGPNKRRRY
inactive: [1] 0.022 | [2] 0.011 | [3] 0.01 | [4] 0.007 | Nexturastat A 0.053 | vemurafenib -0.003 | [5] 0.135 | [6] 0.167 | givinostat 0.036 | barasertib 0.01

POLR2K (UniProt P53803)
inactive: [1] -0.036 | [2] 0.065 | [3] 0.056 | [4] 0.024 | Nexturastat A -0.162 | vemurafenib -0.001 | [5] -0.024 | [6] 0.075 | givinostat -0.137 | barasertib 0.023

PSMD1 (UniProt Q99460)
inactive: [1] 0.06 | [2] 0.021 | [3] -0.001 | [4] -0.011 | Nexturastat A 0.055 | vemurafenib -0.041 | [5] -0.049 | [6] 0.05 | givinostat -0.046 | barasertib -0.036

PRPSAP2 (UniProt O60256)
inactive: [1] -0.141 | [2] -0.002 | [3] -0.021 | [4] -0.07 | Nexturastat A -0.083 | vemurafenib -0.022 | [5] -0.019 | [6] -0.026 | givinostat -0.034 | barasertib -0.005

PCYT1A (UniProt P49585)
inactive: [1] -0.049 | [2] -0.038 | [3] -0.045 | [4] 0.035 | Nexturastat A -0.034 | vemurafenib 0.052 | [5] 0.043 | [6] -0.092 | givinostat -0.024 | barasertib 0.044

PLCL1 (UniProt Q15111)
inactive: [1] 0.056 | [2] -0.061 | [4] 0.03 | Nexturastat A 0.253 | vemurafenib 0.068 | [6] 0.159 | givinostat 0.21 | barasertib 0.205

PEX11B (UniProt O96011)
inactive: [1] 0.06 | [2] -0.039 | [3] 0.321 | [4] -0.008 | Nexturastat A -0.076 | vemurafenib 0.08 | [5] 0 | [6] 0.029 | givinostat 0.008 | barasertib -0.002

PBX2 (UniProt P40425)
inactive: [1] 0.049 | [2] 0.001 | [3] 0.089 | [4] 0.165 | Nexturastat A 0.072 | vemurafenib 0.099 | [5] 0.136 | [6] 0.026 | givinostat 0.138 | barasertib 0.03

PSMD5 (UniProt Q16401)
Chain of UniProt Q16401 (Q16401 whole entry, looked up): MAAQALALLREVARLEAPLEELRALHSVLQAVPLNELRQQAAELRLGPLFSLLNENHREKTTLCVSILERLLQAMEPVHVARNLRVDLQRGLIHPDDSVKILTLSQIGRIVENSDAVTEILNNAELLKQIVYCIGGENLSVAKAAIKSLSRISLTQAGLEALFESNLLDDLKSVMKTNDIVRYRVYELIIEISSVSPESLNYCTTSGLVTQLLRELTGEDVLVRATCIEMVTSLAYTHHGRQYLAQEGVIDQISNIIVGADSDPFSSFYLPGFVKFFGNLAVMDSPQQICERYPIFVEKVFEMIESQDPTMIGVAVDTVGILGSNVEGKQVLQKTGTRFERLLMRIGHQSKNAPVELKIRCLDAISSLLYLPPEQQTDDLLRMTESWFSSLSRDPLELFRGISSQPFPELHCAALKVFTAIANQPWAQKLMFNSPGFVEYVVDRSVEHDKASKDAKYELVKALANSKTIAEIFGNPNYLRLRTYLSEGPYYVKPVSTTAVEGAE
inactive: [1] -0.009 | [2] -0.001 | [3] 0.023 | [4] 0.027 | Nexturastat A -0.01 | vemurafenib 0.015 | [5] 0.047 | [6] 0.003 | givinostat -0.007 | barasertib 0.027
